From article PMC4552634, “A New Set of Chemical Starting Points with Plasmodium falciparum Transmission-Blocking Potential for Antimalarial Drug Discovery” (PLoS ONE, 2015)
Like-named read-outs stand apart in the source and are kept apart here. In all, about 13,000 compounds went through this assay and about 3,200 (25%) showed an effect of 50% or more. The list shows a part of the results.

Test system: P. falciparum stage V gametocytes
Parameters: BacTiter-Glo ATP luminescence viability of purified stage V gametocytes in 384-well plates, per cent inhibition versus DMSO
Settings: 48 h, 5 µM, inhibitor

| Compound | % Inhibition | % Inhibition (% Inhibition) |
| --- | --- | --- |
| CC(C)CC(NC(=O)c1cc2ccccc2s1)C(=O)N1CCCCCC1c1ccc(C(C)(C)C)cc1 (stereo not drawn) [TCMDC-136337] | 63.43% |  |
| O=C(NCCN1CCCC1)c1ccc(-c2ccc(-c3nc4cc(C(F)(F)F)ccc4[nH]3)s2)cc1 [TCMDC-132315] | 12.27% |  |
| Cc1cccc2[nH]c(-c3cccc(-c4cccc(NC(=O)C(C)CN5CCN(C)CC5)c4)c3)nc12 (stereo not drawn) [TCMDC-137150] | 88.37% |  |
| COCCNCc1cccc(-c2ccccc2CN(C(=O)Nc2ccccc2)C2CCN(Cc3ccccc3)CC2)c1 [TCMDC-140579] | 41.2% |  |
| NC1=NC2(CCCC2)N(c2ccc(Cl)cc2)C(N)=N1 [TCMDC-137719] | 0.5076% |  |
| O=c1c2ccccc2[nH]c2cc(Cl)ccc12 [TCMDC-123989] | -7.86% |  |
| CCn1cc2c3c(cc(C(=O)N[C@@H](Cc4ccccc4)[C@H](O)CNCc4cccc(OC)c4)cc31)N(C)S(=O)(=O)CC2 [TCMDC-135784] | 29.74% |  |
| N#Cc1c(N2CCCCCC2)nc(N)c2c(N)nc3c(c12)CC(=O)N3c1ccc(F)cc1 [TCMDC-123902] | 44.67% |  |
| CCOc1ccccc1NC(=O)Nc1ccc2c(c1)CCN(C1CCC1)CC2 [TCMDC-135951] | 31.77% |  |
| CS(=O)(=O)c1cccc(-c2cnc3[nH]cc(-c4ccc(C(=O)O)cc4)c3c2)c1 [TCMDC-136271] | 0.4612% |  |
| COc1cccc(NC(=O)Nc2cc(-c3ccc4[nH]ncc4c3)cc3c2CNC3=O)c1 [TCMDC-133475] | 14.15% |  |
| CN(C)Cc1ccc(-c2cc3c(Nc4ccc(OCc5cccc(F)c5)c(Cl)c4)ncnc3s2)[nH]1 [TCMDC-135468] | 11.16% |  |
| CC(C)(C)c1ccc(CNC(=O)c2cc(CNC3CCC(N)CC3)ccc2O)cc1 (stereo not drawn) [TCMDC-140776] | 87.73% |  |
| Cc1cc(-c2cc3nc4c(c(=O)n3[nH]2)CCCC4)c(C)o1 [TCMDC-125325] | 32.39% |  |
| CCCNCc1ccc(-c2ccc(CN(Cc3cccs3)C(=O)C3CCN(C)CC3)cc2)nc1 [TCMDC-141526] | 99.19% |  |
| COc1cccc(CNC(=O)c2ccnc(-c3cccc(CN(C)C4CCN(C)CC4)c3)c2)c1 [TCMDC-134500] | 23.23% |  |
| CC(C)(C)c1ccc(CN(C[C@@H](O)CNS(=O)(=O)c2cc(Cl)cc(Cl)c2)C(C)(C)C)cc1 [TCMDC-135386] | -63.29% |  |
| COc1ccc(CC(=O)Nc2ccc(-c3cccc(-c4nc5c(C)cccc5[nH]4)c3)cc2)cc1O [TCMDC-132145] | -7.504% |  |
| COc1ccc(CCNCCCCCCNCCc2ccc(Cl)c3ccccc23)cc1OC [TCMDC-131270] | 116.7% |  |
| COc1cc(NC(=O)Nc2ccc(Br)cc2C(=O)Nc2ccc(Br)cc2)cc(OC)c1OC [TCMDC-139733] | 85.99% |  |
| COc1cc(Nc2ccnc3cc(-c4ccccn4)ccc23)cc(OC)c1OC [TCMDC-138203] | 0.8769% |  |
| CC[C@@H]([C@@H](CC(C)C)C(=O)N[C@@H](CCCCNC(=O)OCc1ccccc1)C(=O)Nc1ccccn1)N(O)C=O [TCMDC-137163] | 20.28% |  |
| COc1cc(-c2nc(C(C)(C)CN)[nH]c2-c2ccncc2)ccc1Br [TCMDC-140674] | -82.82% |  |

| Compound | % Inhibition | % Inhibition (% Inhibition) |
| --- | --- | --- |
| C[C@@H]([C@@H](CCCc1ccc(Cl)cc1)C(=O)N[C@H](C(=O)Nc1cccnc1)C(C)(C)C)N(O)C=O [TCMDC-138383] | -4.065% |  |
| O=c1[nH]ccc2nc(N[C@@H]3CCNC3)nc(Nc3cc(Cl)cc(Cl)c3)c12 [TCMDC-135052] | 102.4% |  |
| N#Cc1ccc(C(=O)Nc2cc(-c3cccc(O)c3)cc3[nH]ncc23)cc1 [TCMDC-134118] | 16.86% |  |
| C=CCc1c(C(=O)NCC23CC4CC(CC(C4)C2)C3)[nH]c2ccccc2c1=O [TCMDC-136371] | -9.366% |  |
| CCN(CCCN1CCCCC1)c1cc(C)nc(Nc2ccc(C)c(Br)c2)n1 [TCMDC-132436] | 25.65% |  |
| CCCc1ccccc1Nc1nc(C)cc(N(CC)CCCN2CCCCC2)n1 [TCMDC-132434] | 49.3% |  |
| COc1cccc(NC(=O)Nc2ccc(-c3oc(C(=O)NCC(c4ccccc4)N(C)C)cc3-c3ccncc3)cc2)c1 (stereo not drawn) [TCMDC-135783] | -10.27% |  |
| CN1CCN(c2ccc(-c3nc4c(C(N)=O)c(OCc5cc(Cl)cc(Cl)c5)ccc4[nH]3)cc2)CC1 [TCMDC-133563] | 101.6% |  |
| NC1=NC(c2ccccc2)(c2cccc(O)c2)C(=O)N1CCCc1ccccc1 (stereo not drawn) [TCMDC-132352] |  | -21.91% |
| O=C(/C=C/c1ccc(Cl)c(Cl)c1)NCCCCCN1CCC(NC(=O)Nc2ccc(Cl)c(Cl)c2)CC1 [TCMDC-139387] | -30.31% |  |
| Cc1c(C(=O)N(C)C)sc2c1c(=O)n(Cc1ccccc1)c(=O)n2CC(=O)Nc1ccccc1F [TCMDC-125279] | 4.453% |  |
| COc1ccc(NC(=O)Nc2nc(-c3ccc(Cl)c(C)c3)cs2)cc1N1CCN(C)CC1 [TCMDC-139155] | 8.522% |  |
| CC(CCc1ccccc1)NCC(O)c1cccc(C(F)(F)F)c1 (stereo not drawn) [TCMDC-131247] | 18.39% |  |
| NS(=O)(=O)c1ccc(CNC(=O)c2cnc3c(O)cccc3c2Nc2cccc(NC(=O)c3ccc(Cl)c(Cl)c3)c2)cc1.O=C(O)C(F)(F)F [TCMDC-139608] | 34.02% |  |
| O=C(NCCCCN1CCN(CC=Cc2ccccc2)CC1)c1ccc(NC(=O)c2cc(Cl)cc(Cl)c2)cc1 [TCMDC-138216] | -21.85% |  |
| CCc1cccc(-n2nc(OCC(=O)NC3CCCC3)c3cccnc32)c1 [TCMDC-125160] | 5.355% |  |
| CN1CCCN(Cc2cccc(-c3cccc(NC(=O)c4ccc(Cl)cc4)c3)c2)CC1 [TCMDC-132653] | 14.2% |  |
| O=C(Nc1ccc(Cn2ncc(N3CCCNCC3)c(Cl)c2=O)cc1)Nc1cccc(C(F)(F)F)c1 [TCMDC-141925] | -42.22% |  |
| N#Cc1ccc(N2CCN(Cc3cccc(-c4cccc(-c5nc6cc(F)ccc6[nH]5)c4)c3)CC2)nc1.O=C(O)C(F)(F)F [TCMDC-133109] | -21.69% |  |
| Cc1cc(NCCC(=O)Nc2ccccc2)nc(NCc2ccccc2C)n1 [TCMDC-134901] | 2.536% |  |
| O=C(/C=C/c1ccc(Cl)c(Cl)c1)NCC(CCCN1CCC(c2c[nH]c3ccccc23)CC1)c1ccccc1 (stereo not drawn) [TCMDC-139506] | -7.536% |  |
| CCN1CCC(N(Cc2ccc(-c3ccc(Cl)cc3)cc2)C(=O)Cn2c(CCc3cccc(F)c3F)cc(=O)c3ccccc32)CC1 [TCMDC-141358] | 109.7% |  |
